Active and inactive are the calls of the source.
Legend:
Albumin (Bos taurus) = Albumin (Bos taurus) (UniProt P02769); test: compounds binding labelled BSA control protein – biochemical, small-molecule microarray, Alexa647 label, 635/667 nm fluorescence, artefact control for SMM control protein annotation, profiling panel (AID 1118); details: BSA-A647 binding, fluorescence 635 nm, higher = more signal;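 further: score merges 667 nm emission intensity and signal-to-noise per printed compound spot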
[1] = probe aXIP binding to arrayed compounds – biochemical, NeuroSMM set, 635/667 nm fluorescence, primary screen (AID 1119); details: small-molecule microarray, higher = more signal, called active from +8 up or from −8 down;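 further: probe is the protein aXip251-270 applied at 1 µg/mL to compound-printed slides; binding of probe to printed compounds measured as 667 nm fluorescence plus signal to noise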
[2] = probe aNOTCH3 binding on compound microarray – biochemical, small-molecule microarray, 635/667 nm fluorescence, primary screen (AID 1120); details: higher = more signal;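 further: probe is a biotin-tagged antibody raised against NOTCH3 rather than NOTCH3 protein; score merges spot fluorescence near 667 nm with spot signal to noise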
[3] = probe aNOTCH2 binding on compound microarray – biochemical, small-molecule microarray, 635/667 nm fluorescence, primary screen (AID 1121); details: higher = more signal;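 further: score merges feature fluorescence read at 667 nm with its signal to noise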
[4] = molecular target: Carbonic anhydrase 2 (Homo sapiens) (UniProt P00918); test: compounds binding carbonic anhydrase 2 – biochemical, small-molecule microarray, Alexa647-labelled CAII, profiling panel (AID 1122); details: CAII-A647 binding fluorescence, higher = more signal
[5] = COS7 lysate on small-molecule microarray, probe aHis, 635 nm (AID 1123); details: COS7 cell lysate, fluorescence, higher = more signal;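 further: z-score combines 667nm fluorescence intensity with signal-to-noise per printed compound spot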
[6] = probe aLAP1 signal on lysate-treated microarray – cell lysate, small-molecule microarray, COS7 lysate, primary screen (AID 1124); details: probe aLAP1, fluorescence, higher = more signal;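 further: lysate comes from COS7 cells expressing LAP1 and is applied at 0.3 µg/mL; score merges spot fluorescence near 667 nm with signal-to-noise over triplicate slides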
Sam68 (KHDRBS1) = test: compounds binding KHDRBS1 protein – biochemical, small-molecule microarray, 635 nm fluorescence, primary screen (AID 1125); details: higher = more signal;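 further: score merges 667 nm channel intensity with signal to noise over triplicate slides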
[7] = tested on: Chordin-like protein 2 (CHRDL2); test: compounds binding chordin-like 2 – biochemical, small-molecule microarray, 635 nm fluorescence, primary screen (AID 1126); details: fluorescence 635 nm, higher = more signal;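 further: printed compound slides probed with Chrdl2 protein at 4 µg/mL for 1 h at 4 C; score merges 667 nm emission intensity with signal to noise over three replicate slides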
[8] = molecular target: Concanavalin-A (Canavalia ensiformis) (UniProt P02866); test: compounds binding concanavalin A lectin – biochemical, small-molecule microarray, Alexa647 label, 635 nm, artefact control for SMM control protein annotation, primary screen (AID 1127); details: ConA-A647 binding fluorescence, higher = more signal;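 further: z combines 667 nm emission intensity with signal-to-noise across three replicate slides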
Concanavalin-A (Canavalia ensiformis), sequence (P02866 whole entry, looked up): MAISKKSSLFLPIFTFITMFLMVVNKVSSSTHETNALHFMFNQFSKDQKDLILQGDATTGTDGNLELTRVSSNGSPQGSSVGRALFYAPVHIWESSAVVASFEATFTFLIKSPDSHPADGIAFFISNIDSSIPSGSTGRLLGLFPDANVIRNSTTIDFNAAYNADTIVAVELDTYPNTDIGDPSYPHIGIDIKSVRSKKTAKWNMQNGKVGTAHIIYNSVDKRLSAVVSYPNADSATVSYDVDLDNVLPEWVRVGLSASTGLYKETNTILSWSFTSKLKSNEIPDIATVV

[9] = compounds binding Alexa647 anti-His antibody – biochemical, small-molecule microarray, 635 nm fluorescence, artefact control for SMM control protein annotation, primary screen (AID 1128); details: higher = more signal;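 further: score merges feature fluorescence with signal-to-noise for each printed compound spot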
[10] = tested on: Human papillomavirus type 1a E7 protein (residues 1-88); test: HPV1a E7 small-molecule binders, primary screen, biochemical, small-molecule microarray, residues 1-88, 635 nm (AID 1129); details: small-molecule microarray binding, fluorescence 635 nm; higher = more signal
[11] = molecular target: Focal adhesion kinase 1 (Homo sapiens) (UniProt Q05397); test: PTK2 protein binding on printed compound slides – biochemical, small-molecule microarray, 635/667 nm fluorescence, BSA, DTT, primary screen (AID 1130); details: 635 nm fluorescence, higher = more signal;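 further: composite of spot emission at 667 nm and signal to noise over triplicate slides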
Focal adhesion kinase 1 (Homo sapiens), sequence (Q05397 whole entry, looked up): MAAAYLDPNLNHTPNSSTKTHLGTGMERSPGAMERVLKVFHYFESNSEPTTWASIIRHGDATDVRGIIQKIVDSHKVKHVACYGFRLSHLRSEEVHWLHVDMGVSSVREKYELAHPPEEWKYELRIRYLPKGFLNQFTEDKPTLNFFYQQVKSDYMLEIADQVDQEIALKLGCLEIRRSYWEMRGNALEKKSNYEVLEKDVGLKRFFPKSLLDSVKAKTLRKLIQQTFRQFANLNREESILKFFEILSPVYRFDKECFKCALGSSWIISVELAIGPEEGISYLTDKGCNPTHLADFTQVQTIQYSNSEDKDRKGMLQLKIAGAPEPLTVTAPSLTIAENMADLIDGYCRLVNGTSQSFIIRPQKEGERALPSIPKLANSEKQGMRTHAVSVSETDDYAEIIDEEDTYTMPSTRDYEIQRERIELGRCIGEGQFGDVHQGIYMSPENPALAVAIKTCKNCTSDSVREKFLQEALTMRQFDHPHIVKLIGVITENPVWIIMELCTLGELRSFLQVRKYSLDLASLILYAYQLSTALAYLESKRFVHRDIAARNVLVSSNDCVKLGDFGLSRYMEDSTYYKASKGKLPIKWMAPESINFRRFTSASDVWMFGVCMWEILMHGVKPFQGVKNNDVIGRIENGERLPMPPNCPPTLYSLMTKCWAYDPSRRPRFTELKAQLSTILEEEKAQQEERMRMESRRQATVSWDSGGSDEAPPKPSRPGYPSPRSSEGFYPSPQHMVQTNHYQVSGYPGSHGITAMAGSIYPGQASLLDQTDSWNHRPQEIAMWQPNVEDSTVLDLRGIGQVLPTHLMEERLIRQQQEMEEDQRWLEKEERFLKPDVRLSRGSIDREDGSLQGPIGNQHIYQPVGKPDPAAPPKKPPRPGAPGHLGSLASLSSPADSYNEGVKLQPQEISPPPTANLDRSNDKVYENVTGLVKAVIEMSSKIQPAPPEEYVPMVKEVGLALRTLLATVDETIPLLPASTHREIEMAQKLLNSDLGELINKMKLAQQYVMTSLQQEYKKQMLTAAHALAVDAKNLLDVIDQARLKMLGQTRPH

[12] = tested on: Fibrinogen (Alexa647-labelled); test: Alexa647-fibrinogen binding to printed small molecules – biochemical, small-molecule microarray, 635/667 nm fluorescence, artefact control for SMM control-protein annotation, profiling panel (AID 1131); details: fibrinogen-A647 binding fluorescence, higher = more signal;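 further: z-score merges 667 nm fluorescence with per-spot signal-to-noise over triplicate slides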
[13] = molecular target: Follistatin (Homo sapiens) (UniProt P19883); test: FST protein binding to printed compounds – biochemical, small-molecule microarray, 635/667 nm fluorescence, primary screen (AID 1132); details: 635 nm fluorescence, higher = more signal
Follistatin (Homo sapiens), sequence (P19883 whole entry, looked up): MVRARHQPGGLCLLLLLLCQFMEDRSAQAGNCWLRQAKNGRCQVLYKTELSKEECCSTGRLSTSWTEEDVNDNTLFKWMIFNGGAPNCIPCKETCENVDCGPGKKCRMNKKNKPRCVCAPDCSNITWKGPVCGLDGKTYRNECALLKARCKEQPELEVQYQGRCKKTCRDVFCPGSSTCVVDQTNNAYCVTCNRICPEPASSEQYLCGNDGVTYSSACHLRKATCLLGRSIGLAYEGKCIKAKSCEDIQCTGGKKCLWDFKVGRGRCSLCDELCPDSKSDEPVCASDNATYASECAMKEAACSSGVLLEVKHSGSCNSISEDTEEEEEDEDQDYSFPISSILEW

[14] = molecular target: Fibroblast growth factor 2 (Homo sapiens) (UniProt P09038); test: basic fibroblast growth factor binding to printed compounds – biochemical, small-molecule microarray, 635/667 nm fluorescence, primary screen (AID 1133); details: FGF2, fluorescence 635/667, higher = more signal
Fibroblast growth factor 2 (Homo sapiens), sequence (P09038 whole entry, looked up): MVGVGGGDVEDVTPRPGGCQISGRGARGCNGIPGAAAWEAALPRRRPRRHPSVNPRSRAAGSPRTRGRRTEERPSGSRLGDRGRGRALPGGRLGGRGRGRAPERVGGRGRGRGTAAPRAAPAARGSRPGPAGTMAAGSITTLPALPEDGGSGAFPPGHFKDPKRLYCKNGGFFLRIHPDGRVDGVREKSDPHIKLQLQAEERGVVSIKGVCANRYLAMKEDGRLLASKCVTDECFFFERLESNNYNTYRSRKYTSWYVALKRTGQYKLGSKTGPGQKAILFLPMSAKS

[15] = JC-1 mitochondrial potential readout, lung cancer cells – cell-based, A549, JC-1 fluorescence, basal, 24 h, 100 nL, profiling panel (AID 1138); details: higher = more signal;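 further: A549 lung adenocarcinoma cells under basal conditions with no added stimulus; test concentration not given here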
Lefty1 = Lefty1 protein binding to printed compounds – biochemical, small-molecule microarray, 635/667 nm fluorescence, primary screen (AID 1139); details: fluorescence 635/667, higher = more signal
[16] = tested on: wheat germ agglutinin (Triticum aestivum), Alexa647-labelled; test: Alexa647-WGA lectin binding to printed small molecules – biochemical, small-molecule microarray, 635/667 nm fluorescence, artefact control for SMM control-protein annotation, profiling panel (AID 1140); details: WGA-A647 binding, 635 nm fluorescence, higher = more signal;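 further: score merges 667 nm feature emission with signal to noise over triplicate slides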
[17] = molecular target: Luciferin 4-monooxygenase (Photinus pyralis) (UniProt P08659); test: inhibition of purified Photinus pyralis luciferase – biochemical, luminescence, purified enzyme, 2006 set, primary screen (AID 1141); details: purified firefly luciferase, SteadyGlo luminescence, 30 min; higher = more signal, called active from +8 up or from −8 down;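 further: cell-free assay with purified firefly luciferase at 100 ng per well in PBS; test concentration not given here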
Luciferin 4-monooxygenase (Photinus pyralis), sequence (P08659 whole entry, looked up): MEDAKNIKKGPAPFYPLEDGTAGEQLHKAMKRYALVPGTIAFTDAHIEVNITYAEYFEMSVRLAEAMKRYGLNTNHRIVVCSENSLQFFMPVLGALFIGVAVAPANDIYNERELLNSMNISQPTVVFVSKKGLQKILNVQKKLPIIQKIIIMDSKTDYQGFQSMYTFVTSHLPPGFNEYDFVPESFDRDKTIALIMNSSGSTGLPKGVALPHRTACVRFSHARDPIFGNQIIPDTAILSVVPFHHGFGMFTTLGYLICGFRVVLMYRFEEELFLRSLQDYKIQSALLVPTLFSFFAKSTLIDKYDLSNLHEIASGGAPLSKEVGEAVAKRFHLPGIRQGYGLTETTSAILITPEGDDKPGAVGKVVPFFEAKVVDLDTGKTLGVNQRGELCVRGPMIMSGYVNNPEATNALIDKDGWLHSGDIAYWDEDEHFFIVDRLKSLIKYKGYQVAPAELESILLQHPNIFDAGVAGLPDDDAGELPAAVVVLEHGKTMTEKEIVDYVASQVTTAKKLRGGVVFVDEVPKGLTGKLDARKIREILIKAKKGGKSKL

Albumin (Bos taurus), sequence (P02769 whole entry, looked up): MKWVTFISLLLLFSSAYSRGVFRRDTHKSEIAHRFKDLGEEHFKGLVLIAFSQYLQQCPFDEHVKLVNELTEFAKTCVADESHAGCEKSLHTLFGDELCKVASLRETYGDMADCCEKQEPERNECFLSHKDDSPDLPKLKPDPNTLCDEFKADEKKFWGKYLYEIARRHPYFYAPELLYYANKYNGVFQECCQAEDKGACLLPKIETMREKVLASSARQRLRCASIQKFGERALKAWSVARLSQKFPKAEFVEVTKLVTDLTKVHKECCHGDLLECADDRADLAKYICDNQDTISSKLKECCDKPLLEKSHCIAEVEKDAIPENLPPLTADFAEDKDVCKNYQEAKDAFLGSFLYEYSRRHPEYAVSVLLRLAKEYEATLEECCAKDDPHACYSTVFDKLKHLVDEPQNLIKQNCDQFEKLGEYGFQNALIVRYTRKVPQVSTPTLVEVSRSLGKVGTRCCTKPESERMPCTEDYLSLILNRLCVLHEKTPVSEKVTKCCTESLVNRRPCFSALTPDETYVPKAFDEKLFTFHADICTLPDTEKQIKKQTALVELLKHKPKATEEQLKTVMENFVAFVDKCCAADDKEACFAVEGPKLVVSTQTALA

| SMILES | composite z-score (Albumin (Bos taurus)) | composite Z-score [1] | composite z-score [2] | composite z-score [3] | composite z-score [4] | composite z-score [5] | composite z-score [6] | composite z-score (Sam68 (KHDRBS1)) | composite z-score [7] | composite z-score [8] | composite z-score [9] | composite z-score [10] | composite z-score [11] | composite z-score [12] | composite z-score [13] | composite z-score [14] | z-score [15] | composite z-score (Lefty1) | composite z-score [16] | z-score [17] |
| --- | --- | --- | --- | --- | --- | --- | --- | --- | --- | --- | --- | --- | --- | --- | --- | --- | --- | --- | --- | --- |
| CC(=O)c1ccc(C(O)C2C=CC3C(=O)N(c4ccccc4)C(=O)C3N2Nc2ccc(C(C)C)cc2)cc1 (stereo not given) | 0.0031 | -0.275 (inactive) | 0.247 | 0.216 | 0.666 | 1.97 | 0.463 | 1.13 | -0.185 | 1.13 | 0.779 | 1.23 | 0.329 | 0.939 | 1.13 | 1.1 | 0.678 | -0.212 | 1.17 | -1.41 (inactive) |
| COCCOC(=O)N1C(=O)[C@@]2(c3cc(C#CCC(C(=O)OC)C(=O)OC)ccc31)[C@H](C(=O)Nc1nc3ccccc3s1)[C@H]1C(=O)O[C@H](c3ccccc3)[C@H](c3ccccc3)N1[C@@H]2c1ccc(O)cc1 | 0.268 | 0.247 (inactive) | 0.512 | -0.0282 | 0.279 | 1.13 | 0.705 | 1.3 | 1.07 | 1.04 | 0.777 | 1.21 | 0.235 | 0.461 | 1.3 | 1.46 | -2.26 | 1.29 | 0.762 | 0.258 (inactive) |
| CCCCCC1=C2CNC(CC(C)C)(C(=O)OC)C=C2C(C)C1=O (stereo not given) | 0.624 | -0.378 (inactive) | 0.376 | 0.0453 | 0.495 | 1.9 | 0.602 | 1.18 | -0.861 | 0.232 | 0.654 | 1.17 | 1.61 | 0.955 | -0.127 | -0.544 | 0.326 | -0.145 | 0.955 | -0.0622 (inactive) |
| C=CC[C@]1(C(=O)NCC(O)CO)COC(c2ccc(OCCCO)cc2)=N1 (stereo not given in full) | -0.506 | -0.181 (inactive) | 0.0897 | -0.0209 | 0.674 | 1.56 | 0.553 | -0.174 | -0.582 | -1.45 | -0.493 | 0.57 | -0.0726 | -1.36 | 0.821 | 1.01 | -0.565 | -0.513 | -0.326 | 0.0208 (inactive) |
| CC=CC(O)C1C=CC2C(=O)NC(=O)C2N1Nc1ccc(Cl)cc1Cl (stereo not given) | 0.7 | 1.23 (inactive) | 0.033 | -0.0698 | 0.59 | 1.72 | 0.465 | -0.227 | 0.853 | -0.953 | 1.78 | -0.352 | -0.288 | -0.419 | 1.04 | -0.0658 | 0.099 | 0.15 | 0.898 | -0.158 (inactive) |
| CCCCN1CC=CC23O[C@@H]4/C=C\CCCOC(=O)C4[C@H]2C(=O)N(C(CO)C(C)C)[C@@H]3C1=O (stereo not given in full) | -0.745 | -0.108 (inactive) | -0.0339 | -0.0504 | 0.781 | 0.0745 | -0.158 | 0.239 | -0.0768 | -0.592 | 0.0807 | -0.654 | -0.192 | -0.458 | 0.0549 | 0.0877 | -0.455 | 0.249 | -0.0096 | -0.0573 (inactive) |
| Cc1ccc(S[C@]2(C(=O)NCC(F)(F)F)CC(=O)N(Cc3ccccc3C(F)(F)F)[C@@H]2c2ccc(CO)cc2)cc1 | -0.0912 | 0.0348 (inactive) | -0.233 | -0.0861 | 0.653 | 1.24 | 1.26 | -0.556 | -1.45 | -0.87 | -0.344 | -0.481 | -1.09 | -0.563 | -1.11 | -0.826 | -0.144 | -1.44 | -0.564 | 0.714 (inactive) |
| CCC(CC)C(O)C1C=CC2C(=O)N(c3ccccc3)C(=O)C2N1Nc1ccccc1F (stereo not given) | 0.86 | 0.204 (inactive) | 0.188 | 0.001 | 0.604 | 1.83 | 0.261 | 0.865 | 0.118 | 0.949 | 1.62 | 1.16 | 0.869 | 0.94 | 0.337 | -0.557 | -0.231 | 0.128 | 0.416 | 0.211 (inactive) |
| C=CCNC(=O)[C@H]1[C@@H]2C(=O)O[C@@H](c3ccccc3)[C@@H](c3ccccc3)N2[C@@H](c2ccc(OCCO)cc2)[C@]12C(=O)Nc1ccccc12 | 0.989 | 1.76 (inactive) | -0.261 | -0.0877 | 0.74 | 2.7 | 1.15 | 1.29 | -0.832 | 1.13 | 2.03 | 0.905 | 0.624 | 0.861 | -0.034 | -0.342 | -0.287 | -0.0965 | 1.22 | -0.0907 (inactive) |
| N#Cc1ccc(C(O)C2C=CC3C(=O)NC(=O)C3N2Nc2ccc(Cl)cc2Cl)cc1 (stereo not given) | 0.956 | 0.868 (inactive) | 0.112 | 0.132 | 0.651 | 2.94 | 1.48 | -0.0258 | -0.581 | 0.489 | 0.299 | 0.534 | 0.352 | 0.732 | -0.0644 | -0.164 | 1.28 | -0.781 | 1.08 | 0.293 (inactive) |
| O=C1O[C@H](c2ccccc2)[C@H](c2ccccc2)N2[C@H]1[C@@H](C(=O)N1CCN(c3ncccn3)CC1)[C@]1(C(=O)Nc3ccc(C#CCCO)cc31)[C@H]2c1ccc(O)cc1 | 0.627 | -0.777 (inactive) | 0.171 | -0.11 | 0.413 | 1.88 | 0.608 | 0.574 | 0.0231 | 1.01 | 0.144 | 0.762 | 1.38 | 0.888 | 0.809 | 0.115 | -0.683 | 0.186 | 0.766 | -0.538 (inactive) |
